Experimental data reported in PubChem BioAssay AID1159580 (chemical genetic matrix, 2015).
“And” between values parts separate entries of the source, which are not always exact repeats. Equal entries are not always repeated. Screen size: about 5,500 compounds; about 2,000 (36%) were called active. Inconclusive results (about 18%) are left out. No stated cut-off is given here; in the data, active means normalized growth mostly below about 0.91 (no sharp cut-off); inconclusive means no clear call, values can overlap the other calls; inactive means mostly above about 0.92. The list shows a part of the results.

Assay: chemical genetic growth profiling, strain panel (AID 1159580);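 further: tested at 20 µM; growth read once vehicle control cultures reached saturation at 30 °C; 1 = growth at the plate median or of vehicle wells; lower values mean less growth of the strain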
Conditions: S. cerevisiae deletion strains, growth OD

Measured: normalized growth

NCC1CCC(C(=O)O)CC1 (stereo not drawn)
inactive: locus YAL021C, strain ccr4, hits give low values 1 | locus YAL026C, strain drs2, hits give low values 0.998 | locus YAL030W, strain snc1, hits give low values 1 | locus YBL061C, strain skt5, hits give low values 0.979 | locus YBR009C, strain hhf1, hits give low values 0.992 | locus YBR021W, strain FUR4, hits give low values 0.988 | locus YBR023C, strain chs3, hits give low values 0.992 | locus YBR171W, strain sec66, hits give low values 0.986 | locus YBR229C, strain ROT2, hits give low values 1 | locus YBR231C, strain swc5, hits give low values 0.988 | locus YBR279W, strain paf1, hits give low values 1.01 | locus YCL011C, strain gbp2, hits give low values 1 | locus YCL016C, strain dcc1, hits give low values 0.993 | locus YCL029C, strain bik1, hits give low values 0.982 | locus YCL061C, strain MRC1, hits give low values 0.999 | locus YCL069W, strain vba3, hits give low values 0.991 | locus YCR088W, strain abp1, hits give low values 0.989 | locus YDL005C, strain med2, hits give low values 0.974 | locus YDL035C, strain GPR1, hits give low values 0.985 | locus YDL040C, strain nat1, hits give low values 0.972 | locus YDL074C, strain BRE1, hits give low values 1.04 | locus YDL101C, strain DUN1, hits give low values 0.996 | locus YDL134C, strain PPH21, hits give low values 0.985 | locus YDL185W, strain tfp1, hits give low values 0.965 | locus YDL192W, strain arf1, hits give low values 0.994 | locus YDR001C, strain nth1, hits give low values 0.987 | locus YDR069C, strain doa4, hits give low values 0.984 | locus YDR101C, strain arx1, hits give low values 1 | locus YDR137W, strain rgp1, hits give low values 1 | locus YDR150W, strain NUM1, hits give low values 0.986 | locus YDR159W, strain sac3, hits give low values 0.974 | locus YDR162C, strain NBP2, hits give low values 0.973 | locus YDR195W, strain ref2 0.956 | locus YDR297W, strain sur2, hits give low values 0.973 | locus YDR318W, strain mcm21, hits give low values 0.978 | locus YDR334W, strain swr1, hits give low values 1.01 | locus YDR335W, strain msn5, hits give low values 1 | locus YDR388W, hits give low values 0.999 | locus YDR392W, strain spt3, hits give low values 1 | locus YDR502C, strain sam2, hits give low values 0.996 | locus YEL003W, strain gim4, hits give low values 0.995 | locus YEL037C, strain rad23, hits give low values 0.991 | locus YEL061C, strain CIN8 (second series), hits give low values 1 | locus YEL061C, strain CIN8, hits give low values 1 | locus YER015W, strain faa2, hits give low values 0.987 | locus YER016W, strain bim1, hits give low values 0.971 | locus YER110C, hits give low values 0.988 | locus YER111C, strain swi4, hits give low values 0.978 | locus YER155C, strain BEM2 (second series), hits give low values 0.974 | locus YER155C, strain BEM2, hits give low values 0.995 | locus YER167W, strain BCK2, hits give low values 0.997 | locus YFR010W, strain ubp6, hits give low values 0.99 | locus YGL078C, strain dbp3, hits give low values 0.998 | locus YGL086W, strain mad1, hits give low values 1 | locus YGL173C, strain kem1, hits give low values 0.974 | locus YGL227W, strain vid30, hits give low values 0.998 | locus YGL240W, strain doc1, hits give low values 0.999 | locus YGL248W, strain PDE1, hits give low values 1.01 | locus YGL253W, strain hxk2, hits give low values 0.977 | locus YGR078C, strain PAC10, hits give low values 1.04 | locus YGR135W, strain pre9, hits give low values 0.96 | locus YGR252W, strain gcn5, hits give low values 1.02 | locus YHR013C, strain ard1, hits give low values 0.979 | locus YHR027C, strain rpn1, hits give low values 0.996 | locus YHR030C, strain SLT2, hits give low values 0.98 and 1.04 | locus YHR079C, strain IRE1 (second series), hits give low values 0.985 | locus YHR079C, strain IRE1, hits give low values 1.06 | locus YHR094C, strain hxt1, hits give low values 0.999 | locus YHR129C, strain ARP1, hits give low values 0.986 | locus YHR142W, strain chs7, hits give low values 0.994 | locus YHR200W, strain rpn10, hits give low values 0.973 | locus YIL066C, strain RNR3, hits give low values 1 | locus YIL073C, strain SPO22, hits give low values 0.909 | locus YIL125W, strain kgd1, hits give low values 0.995 | locus YIR030C, strain dcg1, hits give low values 0.987 | locus YJL092W, strain hpr5, hits give low values 0.986 | locus YJL095W, strain BCK1 (second series), hits give low values 0.986 | locus YJL095W, strain BCK1, hits give low values 1.04 and 1.01 | locus YJL115W, strain asf1, hits give low values 0.98 | locus YJL129C, strain trk1, hits give low values 0.997 | locus YJL134W, strain LCB3, hits give low values 0.997 | locus YJL154C, strain vps35, hits give low values 0.988 | locus YJL164C, strain tpk1, hits give low values 0.985 | locus YJL166W, strain qcr8, hits give low values 0.983 | locus YJL168C, strain set2, hits give low values 0.999 | locus YJL187C, strain SWE1 (second series), hits give low values 1.02 | locus YJR043C, strain POL32, hits give low values 1 | locus YJR066W, strain TOR1, hits give low values 0.98
